Compound activity (PubChem BioAssay)
IDE cell activ = IDE (human) activation, cell-based | P14735 | HEK cells, FAbeta-B cleavage, fluorescence polarization; 0% vehicle, 100% cell-free pure enzyme wells | activation, % at 5.96 µM | actives 0.073% (n = 340,000) | AID 493087;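 active = activation above the mean of all tested compounds plus 3 SD, set per screening campaign, cut at about 17% in these data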
TMEM16A act = mouse TMEM16A channel activation, primary screen | HEK293 TMEM16A/YFP-H148Q/I152L, iodide quench fluorescence; stronger effect = lower value | B-score at 10 µM | AID 623877 | Q8BHY3 | actives 0.3% (n = 340,000);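 active = fluorescence-ratio B-score plate-corrected deviation score at least 3 library SD below zero, with starting fluorescence score within 5 deviations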;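 also: channel opened by trigger with iodide after compound preincubation; score built on the fluorescence ratio of max minus min over baseline; more negative score means more quench and so TMEM16A activation or potentiation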
Target sequence (Q8BHY3 whole entry, looked up): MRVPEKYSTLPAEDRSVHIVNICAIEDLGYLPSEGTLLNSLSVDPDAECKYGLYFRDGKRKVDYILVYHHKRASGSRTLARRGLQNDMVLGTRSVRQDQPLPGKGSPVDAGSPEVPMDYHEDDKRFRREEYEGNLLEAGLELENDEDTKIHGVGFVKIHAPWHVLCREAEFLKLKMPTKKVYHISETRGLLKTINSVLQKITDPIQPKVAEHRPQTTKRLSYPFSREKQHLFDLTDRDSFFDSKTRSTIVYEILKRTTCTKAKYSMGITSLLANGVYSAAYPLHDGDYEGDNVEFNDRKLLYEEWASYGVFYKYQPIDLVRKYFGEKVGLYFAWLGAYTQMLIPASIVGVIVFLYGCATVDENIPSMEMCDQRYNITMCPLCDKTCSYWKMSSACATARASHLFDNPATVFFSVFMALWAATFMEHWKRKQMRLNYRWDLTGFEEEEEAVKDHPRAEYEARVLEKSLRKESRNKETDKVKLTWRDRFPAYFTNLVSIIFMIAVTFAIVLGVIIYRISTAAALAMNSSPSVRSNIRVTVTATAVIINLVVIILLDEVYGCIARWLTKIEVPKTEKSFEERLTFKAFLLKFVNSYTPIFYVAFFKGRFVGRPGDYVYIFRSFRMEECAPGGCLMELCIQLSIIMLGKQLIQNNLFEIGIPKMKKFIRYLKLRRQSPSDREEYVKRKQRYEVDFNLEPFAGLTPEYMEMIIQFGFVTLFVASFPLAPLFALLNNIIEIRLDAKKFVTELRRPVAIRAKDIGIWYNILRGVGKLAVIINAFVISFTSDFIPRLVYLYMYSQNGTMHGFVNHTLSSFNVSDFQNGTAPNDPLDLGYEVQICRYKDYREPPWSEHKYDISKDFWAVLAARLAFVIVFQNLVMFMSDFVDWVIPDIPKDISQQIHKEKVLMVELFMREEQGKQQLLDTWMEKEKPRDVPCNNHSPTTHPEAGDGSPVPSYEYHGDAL
CHT allo act = allosteric activators of human choline transporter CHT; Q9GZV3; AID 488977; B-score at 10 µM; actives 0.49% (n = 310,000); CHT-expressing cells, membrane potential dye, choline EC20; stronger effect = higher value; LV-AA mutant CHT in HEK293 cells;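 active = initial fluorescence not abnormally high and integrated response B-score, plate-corrected, over 3 SD above library mean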
ANO1 block = inhibitors of mouse TMEM16A calcium-activated chloride channel | normalized B-score (activity score, 25-100; higher = stronger inhibition) at 10 µM | Q8BHY3 | actives 1.2% (n = 310,000) | HEK293 TMEM16A/YFP iodide influx fluorescence, ionomycin | AID 588511;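 active = ratio plate-corrected score three or more library SD toward inhibition, starting fluorescence score within five deviations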;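 also: score derived from kinetic fluorescence span divided by baseline fluorescence per well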
IDE cell inh = inhibits human insulin-degrading enzyme in HEK cells | P14735 | FAbetaB cleavage, fluorescence polarization | inhibition, % at 5.59 µM | actives 0.41% (n = 320,000) | AID 434962;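 active = percent inhibition above the average of all tested compounds plus 3 SD, set per screening campaign, cut at about 16% in these data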;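 also: IDE supplied by intact live HEK cells; FP after avidin binding of uncleaved biotin substrate so inhibition keeps polarization high; 0% = DMSO wells and 100% = 60 µM reference IDE inhibitor Ii1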
CHT inh = inhibits the human high affinity choline transporter; B-score at 10 µM; CHT-expressing cells, membrane potential dye, choline response; stronger effect = lower value; actives 0.86% (n = 310,000);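 active = B-score over 3 SD under the library average, and starting fluorescence ratio not unusually high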;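 also: choline stimulus applied at its EC90 after an EC20 pre-addition; B-score computed on integrated fluorescence ratio after choline addition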
CHT block conf = confirmation of human choline transporter CHT inhibitors | AID 493221 | CHT-expressing cells, choline membrane potential dye; LV-to-AA substituted CHT, HEK293 cells | shares compounds with CHT inh | CHT activity remaining % of control (stronger effect = lower value), % at 10 µM | actives 70% (n = 2,400);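 active = choline transporter activity left, mean of duplicates at 10 µM, below buffer-only control mean minus 3 SD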;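 also: depolarization triggered by choline at its EC90 following an EC20 pre-addition; 0% = hemicholinium-3 full block and 100% = buffer-only control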
HEK293 MPD ctr = counter-screen for CHT inhibitors: effect in parental HEK293 cells; actives 4% (n = 2,400); membrane potential ratio readout (active if shifted either direction beyond buffer ±3SD; no single direction) at 10 µM; membrane potential dye, choline response; active = decrease or increase beyond buffer ±3SD; shares compounds with CHT inh; AID 493222;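 also: parental cells lack the transporter so any hit is non-specific; ratio is peak minus trough fluorescence over baseline after EC90 choline challenge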
Numbers without * were called inactive; i = inactive; x = not tested or not shown. Most compounds without a hit are left out; they make up all but 2.7% or so of the library.

SMILES	IDE cell activ	TMEM16A act	CHT allo act	ANO1 block	IDE cell inh	CHT inh	CHT block conf	HEK293 MPD ctr
COc1ccccc1NC(=O)CNS(=O)(=O)c1ccccc1	2	i	i	i	-1	-5.7*	i	i
CCOc1ccc(C(=O)NCc2ccccn2)cc1	8	i	i	i	-1	i	x	x
CCCCN1C(=O)C(O)(CC(=O)c2ccco2)c2cc(Br)ccc21 (configuration not stated)	6	i	i	i	6	-5.6*	i	i
CCOc1ccc(C2NC(=O)c3sc(=S)n(-c4ccccc4)c3N2)cc1 (configuration not stated)	1	i	i	i	-1	-4.9*	i	i
CC(C)(C)Nc1nc(Cl)nc(N(C#N)CN2C(=O)c3ccccc3S2(=O)=O)n1	4	i	i	i	4	-5.6*	57%*	i
CN(C)c1nc(N)c(C#N)c(C#N)c1C#N	4	i	x	x	x	x	x	x
COC(=O)c1ccc(COC(=O)C(CCS(C)(=O)=O)N2C(=O)c3ccccc3C2=O)cc1 (configuration not stated)	1	i	i	i	5	-6.3*	i	i
CC1CCN(c2nc3nonc3nc2Nc2ccc(F)cc2)CC1	6	i	i	i	-14	-5.4*	i	i
O=C(CC(c1ccccc1)c1ccccc1)Nc1ccncc1	-4	i	i	i	-1	-5.9*	56%*	i
CCCc1cc(=O)[nH]c(SCC)n1	-1	i	i	i	7	i	x	x
Cc1ccc(S(=O)(=O)N(CCC(=O)NCC(c2ccccc2)N(C)C)c2ccccc2)cc1 (configuration not stated)	3	i	x	x	x	x	x	x
O=C(NCC(c1ccco1)N1CCc2ccccc21)c1ccccc1F (configuration not stated)	2	i	i	i	2	i	x	x
Cc1ccc(C(=O)CNc2cccc([N+](=O)[O-])c2)cc1	4	i	i	i	4	i	x	x
O=C(NC1CCCCC1)C(c1ccc2ncccc2c1)N(Cc1ccc(F)cc1)C(=O)c1ccc2c(c1)OCCO2 (configuration not stated)	1	i	i	i	3	-7.5*	65%*	i
CCNc1nc2[nH]c(=O)c3c(c2s1)OC(N)=C(C#N)C3c1ccc(C)cc1 (configuration not stated)	-2	i	i	i	-3	-5*	67%*	i
CC[N+]1(CC)CC2=Cc3c(ccc4ccccc34)C(C)C2C1 (configuration not stated)	2	i	i	i	2	-6*	60%*	i
O=C(O)c1cccc2c1/C(=N/Nc1ccc([N+](=O)[O-])cc1[N+](=O)[O-])c1ccccc1-2	0	i	i	i	1	-6.2*	69%*	i
CC(C)(C)CC(C)(C)NC(=S)Nc1ccc2nc(-c3ccccn3)c(-c3ccccn3)nc2c1	-1	i	i	i	8	-8.4*	45%*	i
O=C(Nc1cccc([N+](=O)[O-])c1)C(=O)N1CCCCC1	-4	i	i	i	-1	-5*	i	i
Cc1ccccc1CSc1nnc(NC(=O)C2COc3ccccc3O2)s1 (configuration not stated)	1	i	i	i	7	i	x	x
Cc1ccc(NC(=O)c2ccc(CN3CC(=O)N4CCCCC4C3=O)cc2)c(C)c1 (configuration not stated)	-3	i	i	i	6	-5.5*	9.5%*	i
COc1ccc(Br)cc1/C=C(\C(=O)O)c1ccc(S(=O)(=O)N2CCCCC2)s1	-1	i	x	x	-3	x	x	x
Cn1nc(-c2ccccc2F)c2cc(C(=O)Nc3ccc4c(c3)OCCO4)sc21	-11	i	i	i	11	i	x	x
Cc1c(C(=O)N2CCN(C(c3ccccc3)c3ccccc3)CC2)oc2ccccc12	4	i	x	x	-5	x	x	x
COc1cc(C(=O)Nc2scc(-c3ccc(C)cc3)c2C(=O)O)cc(OC)c1OC	2	i	i	i	-1	-6.6*	56%*	i
SMILES	IDE cell activ	TMEM16A act	CHT allo act	ANO1 block	IDE cell inh	CHT inh	CHT block conf	HEK293 MPD ctr
O=Cc1c(-c2ccccc2)cc2oc3ccccc3cc1-2	-2	i	i	i	2	i	x	x
CSCCC(NC(=O)c1ccccc1)C(=O)Nc1ccc(C)cc1 (configuration not stated)	4	i	i	i	-1	-7.5*	70%*	i
COc1ccc2[nH]c3c(c2c1)CCN1C(=O)C(CC(=O)NCCc2ccccn2)C[C@H](C(=O)N(C(C)C)C(C)C)[C@@]31C (some centres not stated)	3	x	x	x	x	x	x	x
C=CC(=O)N=c1sc2ccccc2n1-c1ccccc1	2	i	i	i	5	-6.2*	37%*	i
O=C(NC1CCCCCCC1)NC1CCCCC1	5	i	i	i	8	-5.7*	i	i
CCCCn1c(NC(=O)c2ccco2)c(S(=O)(=O)c2ccc(C)cc2)c2nc3ccccc3nc21	-6	i	x	x	x	x	x	x
O=C(CSc1c2c(nc3ccc(Cl)cc13)CCCC2)NCCCN1CCOCC1	-1	i	i	i	-1	-8.6*	18%*	i
CCc1nc(N2CCN(C(=O)c3ccco3)CC2)c2c3c(sc2n1)CCCC3	1	i	i	i	-2	i	x	x
CC1CCCCC1NC(=O)c1cccc(S(=O)(=O)N2CCN(C)CC2)c1 (configuration not stated)	4	i	i	i	-2	-12*	2.1%*	i
Cc1cccc(C(=O)OCC(=O)c2cccc(Br)c2)c1O	6	i	i	i	-7	i	x	x
COC(=O)[C@@H](NCc1cccc(CN[C@H](C(=O)OC)c2ccccc2)c1)c1ccccc1	-3	i	i	i	1	i	x	x
COc1ccccc1COC(=O)C(NC(=O)c1ccc(C)cc1)C(C)C (configuration not stated)	2	i	x	x	x	x	x	x
CC(C)N(Cc1ccccc1)C(=O)COC(=O)C1CCN(c2ccc(C(F)(F)F)cn2)CC1	-2	i	x	x	x	x	x	x
N#C/C(C(N)=O)=c1/ccc2c(c1)N1C3=C(CCCC3)CC3CCCCC31N=2 (configuration not stated)	x	x	i	i	-11	-15*	23%*	i
CCN(CC)S(=O)(=O)c1cccc(NC(=O)CC2CCCC2)c1	3	i	i	i	-2	i	x	x
Cc1ccc(OC(=O)CCNC(=O)c2ccccc2Cl)c(Br)c1	3	i	i	i	-1	i	x	x
